Assay results taken from PubChem BioAssay (NCI).
This is part of a sample that, as a whole, favours compounds with a hit. Of some 79,000 tested, about 15% had one in any assay. A number with no mark means an inactive call. Calls of active or inactive are those of the source. Rule as the data show it: active = growth inhibition above about 70%; inactive = the rest.

Tests used:
[1] = NCI Yeast Anticancer Drug Screen. Data for the rad50 strain (AID 155);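 also: 0% = growth of vehicle-only cultures of the same strain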; details: S. cerevisiae rad50 strain growth inhibition; at 50.0 µM; active compounds read high
Summary of the method: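 A DNA repair-deficient yeast mutant serves as the test organism; compound-induced growth inhibition is calculated against vehicle-treated cells.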

[2] = NCI Yeast Anticancer Drug Screen. Data for the mec2-1 strain (AID 157); details: S. cerevisiae mec2-1 strain, at 50.0 µM, active compounds read high
Summary of the method: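 Mutant yeast (mec2-1) grown with compound; growth inhibition relative to vehicle control reported.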

[3] = NCI Yeast Anticancer Drug Screen. Data for the sgs1 mgt1 strain (AID 161);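 also: 0% = growth of cultures given vehicle only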; details: S. cerevisiae sgs1 mgt1 strain, at 50.0 µM, active compounds read high
Summary of the method: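 Percent growth inhibition was derived by comparing compound-exposed mutant yeast with vehicle-exposed cultures. The strain carries alterations in DNA damage repair.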

[4] = NCI Yeast Anticancer Drug Screen. Data for the cln2 rad14 strain (AID 165);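 also: 0% = growth equal to vehicle treated cultures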; details: S. cerevisiae cln2 rad14 strain, at 50.0 µM, active compounds read high
Summary of the method: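 Readout is yeast growth inhibition versus vehicle-treated controls, using a strain with cln2 and rad14 alterations exposed to compound.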

[5] = NCI Yeast Anticancer Drug Screen. Data for the bub3 strain (AID 167); details: S. cerevisiae bub3 mutant strain, at 50.0 µM, active compounds read high
Summary of the method: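 Inhibition values come from growth of compound-treated mutant yeast normalised to vehicle-treated controls.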

[6] = NCI Yeast Anticancer Drug Screen. Data for the mlh1 rad18 strain (AID 175); details: S. cerevisiae mlh1 rad18 strain growth inhibition; at 50.0 µM; active compounds read high
Summary of the method: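 Genetically defined yeast (DNA repair-deficient) exposed to compounds; growth inhibition determined relative to vehicle.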

SMILES | growth inhibition [1] | growth inhibition [2] | growth inhibition [3] | growth inhibition [4] [%] | growth inhibition [5] | growth inhibition [6]
Cc1ccc2nc(-c3ccc(Cl)cc3Cl)oc(=O)c2c1 | -9.35% | 3.8% | 20.4% | -12.8 | 20.6% | -7.15%
CC(=O)OC(CC1(C)C(C)CCC23COC(=O)C2=CCCC31)c1ccoc1 (stereo unspecified) | 87.3% (active) | 82.2% (active) | 85.7% (active) | 63.5 | 81.2% (active) | 82% (active)
N#CC1=C(O)/C(=C\C=C\c2ccccc2)N(C(=O)c2ccccc2)C1=N | 12.2% | -7.6% | -6.2% | 10.2 | -6.85% | 19.1%
O=C(C(O)c1ccccc1)N1CCCCC1 (stereo unspecified) | 32.6% | 14.2% | -2.95% | 9.85 | 4.3% | 21.6%
Cc1onc(-c2ccc(-c3noc(C)c3C(=O)O)cc2)c1C(=O)O | -1.9% | -7.75% | -3.25% | -5.4 | -10.4% | 11.4%
COC(=O)N(c1ccccc1)c1ccccn1 | -16.6% | -9.95% | -10.2% | 10.7 | 4.3% | -22.6%
C[n+]1ccccc1CCC(=O)Nc1ccccc1 | -0.65% | 14.9% | 2.05% | 0.05 | 0.7% | -17.9%
CCOC(=O)C1=C(C)Oc2cc3c(cc2C1c1cc(OC)c(O)c(OC)c1)OCO3 (stereo unspecified) | 33.8% | 1.65% | 38.5% | 9.75 | 27.4% | 50.5%
CN(C)/C=N/NC(=O)C(O)c1ccccc1 (stereo unspecified) | 10.3% | 2.2% | 4.45% | 18.2 | 34.4% | -19.6%
COC1CCC(O)C(C=Nc2ccccc2)C1 (stereo unspecified) | 4.8% | -1.85% | -11.8% | 4.35 | 8.5% | -18.8%
Cc1cn(C2CC(O)C(CO)O2)c(=O)nc1N1CCCC1 (stereo unspecified) | -4.2% | -7.4% | -12.9% | -8.55 | -0.4% | 0.55%
O=C(O)/C=C\Sc1ccccc1C(=O)O | 2.05% | -15.9% | -6.5% | -2.05 | -10.2% | 23.1%
NC(CCC(=O)OCCn1c2ccccc2c2ccccc21)C(=O)O (stereo unspecified) | -1.9% | -2.4% | 3.3% | -2.1 | 18.1% | 3.95%
N#CC(c1ccc(Cl)cc1)c1ccc(N(CCO)CCO)cc1 (stereo unspecified) | 9.4% | 1.25% | 2.75% | 5.85 | -12.1% | 13.8%
O=[N+]([O-])c1ccc(CC(Cl)c2ccccn2)cc1 (stereo unspecified) | 18.9% | 9.85% | 19.1% | -11.4 | 22.2% | 42.2%
O=C(Nc1ccccc1)C(c1ccccc1)N(Nc1ccccc1Cl)c1ccccc1Cl (stereo unspecified) | 28.8% | 10.8% | 17.1% | 7.05 | -5% | 25%
O=C1CCCC2=C1C(c1ccc(Cl)c(Cl)c1)C1=C(CCCC1=O)O2 | 1.05% | 7.05% | -7.25% | -18.5 | 12.6% | 6.45%
CC[N+](C)(CC)CCOC(=O)C(C1=CCCCC1)C1(O)CCCCC1 (stereo unspecified) | 3.05% | -15.8% | -27.5% | -48.9 | 2.5% | -16.6%
CCOP(=Nc1ccccc1)(OCC)OCC | 4.1% | 5.85% | -3.9% | -5 | 1.75% | 9.4%
CCC1(CC)C(=O)C(CC)(CC)C1=O | 44.5% | 28.1% | 38% | 20.9 | 39.1% | 6.55%
Cn1c(=O)c2nc3c(=O)n(C)c(=O)n(CC(N)=O)c3nc2n(C)c1=O | 28.2% | -5.65% | 14.9% | 26.2 | 12.1% | 21.4%

SMILES | growth inhibition [1] | growth inhibition [2] | growth inhibition [3] | growth inhibition [4] [%] | growth inhibition [5] | growth inhibition [6]
Cc1ccccc1C(=O)c1ccc2ccccc2c1 | 11.4% | 26.2% | 28.2% | 9.35 | 9.3% | 25.4%
Clc1ccccc1-c1nnc(-c2cccc(-c3nnc(-c4ccccc4Cl)o3)n2)o1 | -1.65% | 6.75% | -6.55% | -9.1 | -3.4% | 12%
CCCc1c(N)nc(N)nc1N | 3.4% | 2.05% | -5.7% | -48.6 | 7.4% | -7.65%
[N-]=[N+]=Nc1nn2cnnc2c2[nH]c3ccccc3c12 | 46% | 0.65% | 4.25% | -1.4 | -14.9% | 16.1%
COc1cc(Br)c2ncccc2c1 | 1.75% | -0.6% | 3.85% | 4.05 | 2.2% | -14.5%
CCOC(=O)/C=C(\C)c1ccc(OC)cc1 | 7.2% | -22.4% | -3.3% | -7.5 | -8.7% | 11.8%
CN(C)CCNc1ccc2ncn3c4ccccc4c(=O)c1c23 | 13.4% | -0.35% | -4.95% | 27.1 | -0.1% | 46.5%
Cn1c2ccccc2c(=S)c2cc(NC(=O)CCCCC(=O)Nc3ccc4c(c3)c(=S)c3ccccc3n4C)ccc21 | 32.2% | 22.9% | 22.4% | 23.5 | -4.1% | 23.9%
O=C(NNC(=S)NCc1ccccc1)C12CC3CC(CC(C3)C1)C2 | -35.6% | -10.3% | -4.2% | 2.55 | 15.5% | -5.9%
COC(=O)c1ccccc1NN=Nc1ccccc1Cl | 3.5% | -17.7% | -0.95% | 8.3 | 6.4% | 11.1%
CC1CC(NC(=O)/C=C/C(=O)O)CC(C)(C)C1 (stereo unspecified) | -2.85% | 1.05% | 9% | -2.95 | 33.9% | -0.2%
CC(C)(C)[Si](C)(C)OCCC1CC2(S(=O)(=O)C3=CC=C=C=C3)ON1CC2S(=O)(=O)c1ccccc1 (stereo unspecified) | 6.8% | -6.2% | -1.45% | -23.9 | -20.4% | 17.1%
O=C(NC1C=Nc2ccc(Cl)cc2NC1=O)c1ccc(Cl)cc1 (stereo unspecified) | 18% | 20.9% | 31.4% | 23.6 | 6.95% | 31.6%
COc1ccc(OC)c(/C=C2/C(=O)N(c3ccccc3)N=C2C)c1 | -7.55% | -1.25% | 5.6% | -1.85 | 15.5% | 4.75%
COc1cccc(/C(C=O)=C(\Cl)c2ccc(OC)c(OC)c2)c1 | 10.1% | 9.55% | 12.4% | 6.7 | 33.5% | -8.3%
CN(C)C(=O)Sc1ccc(N(C)C)cc1 | -5.15% | -17.9% | -11.3% | -25.2 | 15.1% | -23.2%
N#Cc1cc([N+](=O)[O-])ccc1NC(=O)C(=O)C(C(=O)/C=C/c1ccccc1)C1OC(=O)c2ccccc21 (stereo unspecified) | -1.05% | -15.9% | -41.2% | 5.55 | -15.2% | 8.95%
c1ccc(-c2ccccc2NC2=NCCO2)cc1 | 6.55% | -2.8% | 2.2% | -25.1 | 11.4% | 5.7%
COc1ccc2cc3[n+](cc2c1O)CCc1cc2c(cc1-3)OCO2 | 6.75% | -22.8% | 19% | 20.6 | 22.2% | 22.9%
COC(=O)c1ccccc1/C=C1\SC(=S)NC1=O | -1.6% | 6.3% | 17.9% | -9.85 | -4.95% | -0.7%
